In PubChem BioAssay:
For some of these results: Entries with a potency or affinity are not part of this list. Some of the results follow. Results filed as inconclusive are left out. Activity calls are given as the source filed them. Unless noted, no rule for the calls is given here.

Columns and labels:
[1] = A549 cell cytotoxicity, dose response, cytotoxicity control, plate reader, cherry-pick, antagonist series (AID 743412);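 also: 0% = neutral control wells and -100% = positive control wells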
[2] = Ring1 mRNA increase in mouse ESCs, confirmation, esBAF inhibitor project, cell-based, mouse ESC, RT-qPCR, cherry-pick (AID 743176;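 active = Ring1 gene expression raised more than 2-fold over untreated cells in both replicates at either tested dose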;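 also: Ring1 transcript normalised to actin housekeeping signal by TaqMan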); conditions: mouse ESC E14, Ring1 mRNA RT-qPCR fold change, stronger effect = higher value
[3] = esBAF inhibition via Bmi1 de-repression, confirmation, cell-based, RT-qPCR, mouse ESC, single point, cherry-pick (AID 743180;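 active = Bmi1 expression fold change above 6 at either tested concentration, seen in replicate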); conditions: mouse ESC E14, Bmi1 mRNA qPCR fold, stronger effect = higher value
[4] = A549 cell cytotoxicity, cytotoxicity control, plate reader, single point, cherry-pick (AID 743188); conditions: at 25 µM
[5] = HepG2 cell cytotoxicity, cytotoxicity control, plate reader, single point, cherry-pick (AID 743189; in the data active = activity change below about -50%); conditions: at 25 µM, stronger effect = lower value
[6] = HEK293 cell cytotoxicity, cytotoxicity control, plate reader, single point, cherry-pick (AID 743190; in the data active = activity change below about -38%, passing the limit was not always enough); conditions: at 25 µM
[7] = Fgf4 mRNA decrease in mouse ESCs, confirmation, esBAF inhibitor project, cell-based, mouse ESC, RT-qPCR, cherry-pick (AID 743177;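 active = Fgf4 expression under 0.8 fold of control in both repeat measurements at one or both tested doses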;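 also: Fgf4 transcript normalised to actin in duplex TaqMan qPCR; cells exposed to compound for 24 h before lysis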); conditions: mouse ESC E14, Fgf4 mRNA qPCR fold change, stronger effect = lower value

SMILES | outcome [1] | fold change ([2]; Ring1 fold increase, at 7 µM) | fold change ([2]; at 33 µM) | fold change ([3]; Bmi1 de-repression, at 7 µM) | fold change ([3]; at 33 µM) | cell viability change % (negative = cytotoxic) [4] | activity change, negative = inhibition [5] | activity change, negative = inhibition [6] | Fgf4 expression fold change ([7]; Fgf4 expression, at 7 µM) | Fgf4 expression fold change ([7]; at 33 µM)
CCC(=O)Nc1cc2nn(-c3ccc(OC)cc3)nc2cc1C | inactive |  |  |  |  |  |  |  |  | 
Cc1ccc(-c2nnc(Nc3ccccc3)o2)cc1 | inactive |  |  |  |  |  |  |  |  | 
Cc1ccc(-c2nc(-c3ccncc3)no2)cc1C | inactive |  |  |  |  |  |  |  |  | 
COc1ccc(Nc2ccc3ccccc3c2)cc1 |  | 1.4 | 1.14 (inactive) | 1.37 | 2.11 (inactive) | -5.46% (inactive) | 10% (inactive) | -0.0365% (inactive) |  | 
CN(C)c1ccc(CSc2ccccc2)cc1 |  | 1.14 | 1.08 (inactive) | 1.01 | 0.984 (inactive) | 5.13% (inactive) | -22.2% (inactive) | 0.895% (inactive) |  | 
COc1ccc(C(=O)Nc2ccc3ccccc3c2)cc1 | inactive |  |  |  |  |  |  |  |  | 
CCc1sc(C(=O)N2CCN(CC(=O)Nc3cccc(F)c3)CC2)cc1C |  | 1.14 | 1.01 (inactive) | 1.34 | 1.56 (inactive) | 0.0417% (inactive) | -21.7% (inactive) | -24% (inactive) | 1.11 | 0.972 (inactive)
COc1ccc(/C=N/OCc2ccccc2C#N)c(OC)c1 |  | 1.08 | 0.981 (inactive) | 1.34 | 1.44 (inactive) | -7.58% (inactive) | -31.8% (inactive) | -7.24% (inactive) |  | 
COc1ccc(Nc2ncnc3sc(C)cc23)cc1 |  | 1.32 | 1.33 (inactive) | 1.3 | 1.05 (inactive) | -6.19% (inactive) | -4.23% (inactive) | -3.92% (inactive) | 1.18 | 1.26 (inactive)
Cc1cc(Cl)nc(NC(=O)Nc2cccc(Cl)c2)n1 |  | 1.34 | 1.28 (inactive) | 1.61 | 1.24 (inactive) | -1.39% (inactive) | -22.4% (inactive) | 1.81% (inactive) | 0.987 | 1.08 (inactive)
COc1cc(NC(=O)c2cccc3c(-c4cccnc4)coc23)cc(OC)c1OC | inactive |  |  |  |  |  |  |  |  | 
COc1cc2ccccc2cc1C(=O)Nc1ccncc1 |  | 1.36 | 1.54 (inactive) | 1.73 | 2.14 (inactive) | -3.23% (inactive) | -16.4% (inactive) | 6.79% (inactive) | 0.817 | 1.21 (inactive)
Clc1cccc(Cl)c1Cn1nnc(-c2cccs2)n1 |  | 1.24 | 0.998 (inactive) | 1.24 | 1.5 (inactive) | -14.2% (inactive) | -32% (inactive) | -18.7% (inactive) | 1.02 | 0.892 (inactive)
Cc1ccc(C(=O)Nc2ccc3c(c2)OCO3)cc1S(=O)(=O)N1CCCCC1 |  | 1.42 | 1.4 (inactive) | 1.85 | 1.9 (inactive) | 4.97% (inactive) | -30.2% (inactive) | -2.34% (inactive) | 0.993 | 0.915 (inactive)
COc1ccc(CC(=O)Nc2cccc(-c3nnc(-c4cccc(C)c4)o3)c2)cc1OC | inactive |  |  |  |  |  |  |  |  | 
COc1ccc(N=Cc2c(O)[nH]c3ccccc23)cc1OC |  | 1.32 | 1.03 (inactive) | 1.45 | 2 (inactive) | 0.475% (inactive) | 24% (inactive) | -17.2% (inactive) | 1.1 | 1.2 (inactive)
O=C(Nc1cccnc1Cl)c1cc(-c2ccccc2O)on1 |  | 1.22 | 1 (inactive) | 1.07 | 1.14 (inactive) | -9.75% (inactive) | -4.96% (inactive) | -13.7% (inactive) | 1.2 | 1.05 (inactive)
O=C(O)c1cccc(-c2noc(-c3cccc(Cl)c3)n2)c1 | inactive |  |  |  |  |  |  |  |  | 
Cc1nc(-c2ccccc2)sc1-c1nnc(C2CC2)o1 |  | 1.23 | 1.31 (inactive) | 1.21 | 1.79 (inactive) | 1.56% (inactive) | -14.2% (inactive) | -0.816% (inactive) | 0.99 | 1.05 (inactive)
